From PubChem
mIDH1 inhibitor: inhibitors of human mutant IDH1 R132H; O75874; IDH1-R132H enzyme, NADPH consumption, diaphorase/resazurin fluorescence; Potency, µM (series often up to 76.6 µM), most hits filed as inhibitors; 390,000 tested, 0.093% active; AID 602179; note: nearly all actives have a fitted effect of over 65% in size
Target sequence (O75874 whole entry R132H, stated change not applied): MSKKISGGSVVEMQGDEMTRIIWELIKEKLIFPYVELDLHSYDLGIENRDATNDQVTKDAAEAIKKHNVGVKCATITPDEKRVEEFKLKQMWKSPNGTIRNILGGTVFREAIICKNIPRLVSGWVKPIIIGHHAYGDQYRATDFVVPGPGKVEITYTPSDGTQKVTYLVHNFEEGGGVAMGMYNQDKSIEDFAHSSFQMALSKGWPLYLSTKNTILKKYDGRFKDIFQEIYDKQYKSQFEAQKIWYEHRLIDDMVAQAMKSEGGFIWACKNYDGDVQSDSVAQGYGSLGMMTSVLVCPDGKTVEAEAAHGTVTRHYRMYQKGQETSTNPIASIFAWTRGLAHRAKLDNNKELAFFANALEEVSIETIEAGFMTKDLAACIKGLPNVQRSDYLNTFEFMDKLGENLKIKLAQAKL
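IDH1-R132H (0.5 ug/mL) preincubated 30 min with compound, then NADPH (0.016 mM) and alpha-KG (2 mM) added; 80 min at RT, pH 7.5. Remaining NADPH coupled via diaphorase/resazurin to fluorescence (540/590 nm); concentration-response curves normalized to no-enzyme control.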
gsp agonist: gsp mutant agonism; gsp mutant cells, cAMP HTRF, 30 min; Potency, µM (highest dose often 76.9 µM), most hits filed as activators; 340,000 tested, 0.13% active; AID 624287; active = well fitted activation curve with a large enough effect; inconclusive = small, poorly fitted or top-dose-only effect, or another doubt; inactive = no such curve, though single readings can be large or run the other way; cell line not stated here;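 note: phosphodiesterase inhibitor Ro 20-1724 added with compounds to block cAMP breakdown; nearly all actives have a fitted effect of over 60% in size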
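Cells stably selected in G418 were plated at 2000/well, grown 16-24 hr, then given compounds in DMSO with the PDE inhibitor […] (300 uM solution added) for 30 min at 37C; cAMP was read by HTRF.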
IL2 activator: activators of IL-2. AID 652025. activation, % (series mostly up to about 46 µM). 360,000 tested, 0.065% active. IL-2 activation reporter assay, cell-based qHTS; stimulated with anti-CD3/CD4/CD28 beads; in transgenic mouse T cells; in the data active = activation above about 50%; inconclusive = mostly about 30% to 49%
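Using fluorescent plate cytometry, EGFP and DsRed are detected in transgenic mouse T cells stimulated 18 h at 37 degrees C with antibody-coated beads after 60 min compound pretreatment.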
BRCA1 expr act: activators of BRCA1 expression; MCF7-BRCA1-FFLuc reporter, luminescence, 48 h; response scale: scaled: vehicle 0%, 10 µM genistein 100%; Potency, µM (highest dose often 46.1 µM), actives largely listed as activators; 380,000 tested, 1.1% active; note: nearly all actives have a fitted effect of over 80% in size
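MCF7-BRCA1-FFLuc cells, 2000/well in phenol-red-free MEM, attached 2 h then treated 48 h at 37 C. Luciferase luminescence read 15 min after reagent; normalized to genistein maximum activation (10microM) and DMSO, concentration-response fitted.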
gsp antagonist: antagonists of gsp mutant (McCune-Albright syndrome). gsp-mutant cells, cAMP HTRF, 30 min. Potency, µM (highest dose often 76.9 µM), most hits filed as inhibitors. 340,000 tested, 0.4% active; calls by dose curve; cell line not stated here;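 note: intracellular cAMP measured with PDE inhibitor Ro 20-1724 present during compound exposure; nearly all actives have a fitted effect of over 65% in size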
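HTRF cAMP measurement after 30 min RT detection following 30 min, 37C compound treatment alongside […] (added as 300 uM solution) in G418-selected cells seeded at 2000/well and grown 16–24 h.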
Large screens that a line does not name were inactive. Compounds with a hit are over-represented: about 1.5% of the library has one in this group of screens. Unless noted, calls come from the whole dose curve; as a rule, active = well fitted curve in the direction sought with a large enough effect; inconclusive = small, poorly fitted or top-dose-only effect, or another doubt; inactive = no such curve, though single readings can be large; an effect the other way counts as inactive or inconclusive.

CC(=NNc1ccc([N+](=O)[O-])cn1)c1ccccc1	BRCA1 expr act 10µM
Clc1cccc(CSc2nc3ccncc3[nH]2)c1	BRCA1 expr act 8.91µM
Cc1cc(/C=N\NC(=O)c2cccs2)c(C)n1-c1ccc2ncccc2c1	gsp antagonist 39.8µM
Cn1c(=O)cc(SCC(=O)NCCCN2CCOCC2)c2ccccc21	gsp agonist 22.4µM
CSc1ccccc1-c1nnc(-c2ccc(Cl)c(Cl)c2)o1	none
COc1ccc(-c2cc(C(=O)Nc3cccc(Cl)c3)no2)cc1	gsp agonist inconclusive, BRCA1 expr act 3.2µM
CC(=O)c1cc(Cl)ccc1OCc1cccc(S(=O)(=O)N2CCOCC2)c1	gsp antagonist 35.5µM
Cc1cc(C(=O)COC(=O)C2=COCCO2)c(C)n1-c1ccccc1	none
Nc1c(C(=O)Nc2ccc(Cl)cc2)oc2ccccc12	BRCA1 expr act 2.5µM
C=C1C=C(C(F)F)n2ncc(C(=O)NCc3ccccc3)c2N1	none (no result: mIDH1 inhibitor, gsp agonist, IL2 activator, gsp antagonist)
O=c1[nH]c2c(oc3ccccc32)c(=O)n1Cc1ccccc1	gsp agonist inconclusive
CCN1C(=O)C(=CC=CN(C)c2ccccc2)SC1=S	BRCA1 expr act 2.5µM (no result: gsp antagonist)
CCc1cc(=O)oc2c3c(cc(OCC(=O)NCCCCCC(=O)O)c12)OC(C)(C)CC3	gsp agonist inconclusive
COc1ccc2cc(CCNC(=O)C(C)(C)C)c(=O)[nH]c2c1	none
Cc1cccc(-n2c(C)cc(/C=N\NC(=O)c3ccco3)c2C)c1	BRCA1 expr act 8.91µM
COc1ccc(NC(=O)/C=C/c2cccc(F)c2)cn1	BRCA1 expr act 7.1µM
O=C(NCCSc1ccccc1)c1cccnc1	BRCA1 expr act 14µM
O=[N+]([O-])c1ccc(CSc2nnc3ccccn23)cc1	gsp agonist 18µM
CC1CCCN(CCCNC(=O)c2cc(Sc3ccc(F)cc3)nc3ccccc23)C1 (configuration not stated)	none (no result: gsp agonist, IL2 activator, BRCA1 expr act, gsp antagonist)
O=S(=O)(c1cccc(COc2ccc(Cl)cc2Cl)c1)N1CCOCC1	none
COc1ccccc1N1CCCSC1=Nc1ccccc1	gsp agonist inconclusive (no result: gsp antagonist)
O=C(/C=C/c1ccco1)Nc1sc2c(c1C(=O)O)CCC2	gsp antagonist 39.8µM
COc1ccc(NC(=O)c2oc3ccccc3c2NC(=O)c2cc(OC)c(OC)c(OC)c2)cc1	none (no result: gsp agonist, IL2 activator, gsp antagonist)
N#Cc1ccccc1NC(=O)c1cc(=O)c2ccccc2o1	BRCA1 expr act 8.91µM
O=[N+]([O-])c1ccc(NN=Cc2cccc3ccccc23)nc1	IL2 activator 58.5
O=C(CSc1ncc2c(n1)-c1ccccc1N(Cc1ccccc1)S2(=O)=O)Nc1ccccc1	none (no result: gsp agonist, IL2 activator, BRCA1 expr act, gsp antagonist)
Brc1ccc(CSc2ncn[nH]2)cc1	gsp antagonist 32µM
Cn1cccc1-c1cc(C(=O)N/N=C/c2ccc(F)cc2)[nH]n1	none
CCn1c(C)c(C)c2cc(C(=O)NCCN3CCCCCC3)ccc21	none
O=C(O)c1c(-c2ccccc2)c2oc3ccccc3c2[nH]c1=O	gsp agonist 40µM
Cc1ccc2c(c1)CCC2=O	none (no result: mIDH1 inhibitor, gsp agonist, IL2 activator, gsp antagonist)
O=C1CN(C(=O)Cc2ccc(F)cc2)C(c2ccccc2)c2cc(Cl)ccc2N1 (configuration not stated)	none (no result: gsp agonist, IL2 activator, BRCA1 expr act, gsp antagonist)
COc1ccc(C)cc1NC(=O)c1cc(S(=O)(=O)N2CCN(c3cccc(C)c3C)CC2)ccc1F	none (no result: gsp agonist, IL2 activator, BRCA1 expr act, gsp antagonist)
COc1ccc(CC(=O)NO)cc1OC	none (no result: mIDH1 inhibitor, gsp agonist, IL2 activator, gsp antagonist)
CC1=C(C(N)=O)C(c2ccccc2F)n2nc(-c3ccc(Cl)cc3)nc2N1 (configuration not stated)	none (no result: gsp agonist, IL2 activator, BRCA1 expr act, gsp antagonist)
CCCN(Cc1cc2cc(C)ccc2[nH]c1=O)C(=O)c1cccc(Cl)c1	none (no result: gsp agonist, IL2 activator, BRCA1 expr act, gsp antagonist)
COCc1cn(-c2nc3ccccc3s2)nn1	BRCA1 expr act 11µM (no result: mIDH1 inhibitor, gsp agonist, gsp antagonist)
CCCn1nnc(NC(=O)c2cccnc2Cl)n1	none
CCN1/C(=C/C(C)=C/c2sc3ccccc3[n+]2CC)Sc2ccccc21	mIDH1 inhibitor inconclusive, gsp antagonist 35.5µM
CCC(=O)n1nc(-c2ccc(Cl)cc2)nc1SC	BRCA1 expr act 10µM
CCn1c(=O)cc(SCC(=O)NCCCN2CCN(c3ccc(F)cc3)CC2)c2ccccc21	gsp agonist 22.4µM
O=C(Nc1ccc([N+](=O)[O-])cc1)Nc1ccc(OC(F)F)c(Cl)c1	gsp antagonist 39.8µM
CCCS(=O)(=O)N1CC(=O)N(c2cccc(F)c2)C(C)(C(=O)NC2CCCCCC2)C1 (configuration not stated)	none (no result: gsp agonist, IL2 activator, BRCA1 expr act, gsp antagonist)
CCc1ccc2occ(CC(=O)Nc3sc4c(c3C(=O)NCCOC)CCCC4)c2c1	none (no result: gsp agonist, IL2 activator, BRCA1 expr act, gsp antagonist)
O=C(Nc1ccc(OC(F)F)cc1)c1nc(S(=O)(=O)Cc2ccccc2F)ncc1Cl	none (no result: mIDH1 inhibitor, gsp agonist, IL2 activator, gsp antagonist)
